105 compounds from PubChem BioAssay AID1671448 (Corson Lab, School of Medicine, Indiana University, 2021) can be followed below.

Among all 20,000 compounds or so, about 660 (3.3%) were called active.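 The calls were made as follows: active = enzyme reaction rate more than 3 SD below the solvent-only control wells on the same plate; inactive = the rest.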 The sample as a whole holds a higher share of actives than the screen did.

Chain of Ferrochelatase, mitochondrial (Homo sapiens) (P22830 whole entry, looked up): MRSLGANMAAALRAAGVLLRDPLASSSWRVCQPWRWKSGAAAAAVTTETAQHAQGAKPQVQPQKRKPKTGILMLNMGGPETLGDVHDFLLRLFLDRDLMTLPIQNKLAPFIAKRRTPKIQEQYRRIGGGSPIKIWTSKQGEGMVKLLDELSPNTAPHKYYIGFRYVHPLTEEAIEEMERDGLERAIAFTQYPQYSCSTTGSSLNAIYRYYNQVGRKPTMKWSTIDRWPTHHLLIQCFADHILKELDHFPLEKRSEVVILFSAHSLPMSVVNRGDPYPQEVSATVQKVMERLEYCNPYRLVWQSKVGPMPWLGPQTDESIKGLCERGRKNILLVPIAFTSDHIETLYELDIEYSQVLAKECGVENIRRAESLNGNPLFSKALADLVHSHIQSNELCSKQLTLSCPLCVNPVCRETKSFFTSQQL

This assay addresses Ferrochelatase, mitochondrial (Homo sapiens) (UniProt P22830). Description: FECH heme synthesis enzyme blockers – biochemical, purified FECH, Ni-mesoporphyrin absorbance, primary screen (AID 1671448). The settings on record: Ni-mesoporphyrin absorbance 550 nm, screened at 10 µM (by protocol).
Consider `Cc1ccc2nc(CNC(=O)Cc3ccc4c(c3)OCO4)[nH]c2c1`, for which the compound was called inactive.

For the compound `Cc1ccc(-n2c(=O)n(C)c3c(C(N)=O)nc(-c4ccc(Cl)cc4)nc32)cc1C`, the compound was classed as inactive.

With `C=CC[C@@H]1CC=C[C@@H](C)N1C(=O)Cc1c(C)nc(C)[nH]c1=O`, the compound was called inactive.

In the case of `Cn1c(=O)n(Cc2ccc(F)cc2Cl)c(=O)c2cnc(-c3cccnc3)nc21`, the compound was called inactive.

Regarding `Cc1cc(C)nc(SC(C)c2n[nH]c(Cc3ccccc3)n2)n1` (stereo not given), the result was inactive.

With `COc1ccc(CNc2nc3nc(CNc4ccc(C)cc4)cc(=O)n3[nH]2)cc1`, the outcome was inactive.

Regarding `Cc1cc(F)cc(-c2c(-c3ccccc3)ncn2CCN2CCC(O)CC2)c1`, the compound was classed as active.

For `Cc1ccc(S(=O)(=O)N2CCN(c3cc(-c4cccc(F)c4)ncn3)CC2)cc1C`, the compound was classed as inactive.

In the case of `CSC(C)(C)CC(C)NCC(=O)Nc1ccccc1C` (stereo not given), the compound was called inactive.

`CCOc1cc(-c2c(-c3ccccc3)ncn2Cc2c(C)n[nH]c2C)ccc1OC`: the outcome was inactive.

Consider `Nc1nc2c(c(-c3cccnc3)n1)CN(C(=O)c1cc(F)c(F)c(F)c1)C2`, for which the compound was classed as inactive.

Regarding `O=C(CCn1nnc2ccccc21)N1CCCC(c2ccn[nH]2)C1` (stereo not given), the compound was called inactive.

On to `CCc1cc(Sc2ccc(NC(=O)Cc3cccs3)cc2)n2ncnc2n1`, for which the compound was called inactive.

In the case of `CCc1nc2nc(C)[nH]n2c(=O)c1NC(=O)Nc1cccc(C(F)(F)F)c1`, the compound was called inactive.

Take `Cn1c(=O)n(CC(=O)N2CCOCC2)c(=O)c2cnc(-c3ccccc3)nc21`: the call was active.

As for `CCCCN(C)c1nc(Nc2ccc(OC)cc2)c2cnn(-c3ccccc3)c2n1`, the call was active.

In the case of `O=C(CN1CCN(Cc2ccccc2Cl)S1(=O)=O)Nc1ccc2c(c1)OCCO2`, the compound was called inactive.

With `Nc1ccc(S(=O)(=O)Nc2cccc(Cl)c2)cc1S(N)(=O)=O`, the call was active.

For `COc1ccccc1-c1cc2n(C)c(C)c(CCC(=O)Nc3ccccc3F)c(=O)n2n1`, the outcome was inactive.

Consider `CCN(CC)Cc1cnc2c(C(=O)Nc3cccc4cc(C)oc34)cnn2c1`, for which the compound was classed as inactive.

For the compound `CCn1c(=O)n(-c2ccc(C)c(C)c2)c2nc(-c3ccc(F)cc3F)nc(C(N)=O)c21`, the call was inactive.

For `CC(Cc1ccc2c(c1)OCO2)CN1CCC(NS(C)(=O)=O)CC1` (stereo not given), the outcome was inactive.

In the case of `Cc1cccc(C(C(=O)NC2CCN(S(C)(=O)=O)CC2)N(C)C)c1` (stereo not given), the result was inactive.

In the case of `CC(C)(C)CNC(=O)c1[nH]cnc1C(=O)NCC1CC1`, the compound was classed as inactive.

Turning to `O=C(O)[C@H]1C[C@@H](O)CCN1C(=O)C1(c2ccc(Cl)cc2)CC1`, the call was inactive.

As for `CCn1cc(CN2CCN(C)C3(CCN(C(=O)c4ccco4)CC3)C2)cn1`, the call was inactive.

With `CN(C)c1ccc(CNC(=O)c2nc(N3CCCC3)c3oc4ccccc4c3n2)cc1`, the compound was classed as inactive.

For the compound `COc1ccccc1C(=O)Nc1nc2n(n1)C(c1ccc(F)cc1)C=C(c1ccccc1)N2` (stereo not given), the outcome was active.

Consider `c1ccc(C2CCN(CCn3ccnc3C3CC3)C2)cc1` (stereo not given), for which the result was inactive.

In the case of `O=C(Nc1nc2n(n1)C(c1c(F)cccc1Cl)C=C(c1ccccc1)N2)c1ccc(F)cc1` (stereo not given), the call was inactive.

As to `O=C(Nc1nc2n(n1)C(c1ccccc1Cl)C=C(c1ccccc1)N2)c1ccccc1F` (stereo not given), the outcome was active.

On to `OCCCc1nc2ccccc2n1-c1ccc2[nH]ccc2c1`, for which the outcome was inactive.

Turning to `Cc1ccc(S(=O)(=O)N2CCN(c3cc(-c4ccc(F)cc4)ncn3)CC2)cc1C`, the compound was classed as inactive.

As to `NC(=O)c1cccc(CC2CCN(C(=O)CCc3cn4ccccc4n3)C2)c1` (stereo not given), the compound was called inactive.

Take `Cc1ccc(Cn2c(CCNC(=O)Nc3cc(C)ccc3C)nc3cccnc32)cc1`: the compound was classed as inactive.

Regarding `Cc1cccc(-c2nc3nc(CN(C)Cc4ccccc4)cc(=O)n3[nH]2)c1`, the compound was classed as active.

As to `Cc1ccc(-c2cc(Nc3ccc(C(N)=O)cc3)nc(C)n2)cc1`, the outcome was inactive.

Turning to `CCOC(=O)Cn1c(=O)n(-c2ccc(C)c(C)c2)c2nc(-c3ccccc3C)nc(C(N)=O)c21`, the outcome was inactive.

Regarding `CC(=O)N1CCN(Cc2nc3c(C)c(C)ccc3[nH]2)CC1`, the result was inactive.

Consider `CC1CNC(=O)CCN1Cc1ccc2cccc(Cl)c2n1` (stereo not given), for which the compound was classed as inactive.

Regarding `CCCN(CCC)C(=O)C1CCCN(c2ncnc3c2nc2n3CCCCC2)C1` (stereo not given), the result was inactive.

For `COCCN1CCCC(O)(CN2CCN(c3nc4ccccc4o3)CC2)C1=O` (stereo not given), the compound was classed as inactive.

On to `Cn1nc(-c2ccccc2)c(-c2ccccc2)c(C(=O)Nc2ccc(S(N)(=O)=O)cc2)c1=O`, for which the call was inactive.

Regarding `COc1ccccc1NCc1nc2nc(C(C)C)cc(=O)n2[nH]1`, the result was active.

For `O=C(c1csc(S(=O)(=O)NCc2ccc(F)cc2)c1)N1CCCC1`, the call was inactive.

In the case of `NC(=O)c1cccc(CC2CCN(C(=O)c3cnn4cccnc34)C2)c1` (stereo not given), the compound was classed as inactive.

With `CCOCCCNC(=O)C1CCN(c2ccc(-c3ccc(C)cc3)nn2)CC1`, the result was inactive.

As to `Cc1noc(C)c1S(=O)(=O)N1CC(c2cccnc2)C1`, the compound was called inactive.

Consider `Cc1ccc(-c2c(-c3ccccc3)ncn2CCN2CCCC2=O)c(F)c1`, for which the call was inactive.

Regarding `CCOc1ccc(N(Cc2nc3nc(C)cc(C)n3n2)C(=O)c2ccco2)cc1`, the outcome was inactive.

In the case of `CCc1c(C)nc2ncnn2c1Sc1ccc(NC(=O)CC(C)C)cc1`, the compound was called inactive.

Take `COc1ccccc1CNc1nc2nc(CNc3ccc(F)cc3)cc(=O)n2[nH]1`: the result was inactive.

As for `O=C(C1CCCN(C2CCN(Cc3cccnc3)CC2)C1)N1CC=CC1` (stereo not given), the call was inactive.

As for `CNCc1cc(-c2ccc(C)c3ncccc23)ccc1OC`, the result was inactive.

`CCC1=C(c2ccc(OC)cc2)S(=O)(=O)N(CC(=O)Nc2cccc(Cl)c2)C1=O`: the compound was called inactive.

On to `O=C(Nc1nc2n(n1)C(c1ccccc1)C=C(c1ccc(Cl)cc1)N2)c1ccc(F)cc1` (stereo not given), for which the call was inactive.

On to `O=C1NC(c2cccnc2)(C2CCNCC2)C(=O)N1Cc1ccccc1F` (stereo not given), for which the outcome was inactive.

For `CN1CCC(Cc2noc(CCc3nc4cccnc4n3C)n2)CC1`, the compound was classed as inactive.

On to `O=C(NCC1CCN(Cc2ccccc2F)C1)c1cc(Cl)no1` (stereo not given), for which the compound was classed as inactive.

Regarding `CCOC(=O)Cn1c(=O)n(-c2ccc(C)c(C)c2)c2nc(-c3cccc(F)c3F)nc(C(N)=O)c21`, the compound was classed as inactive.

As for `CCCNC(=O)NCC1CCCN(Cc2ccco2)C1` (stereo not given), the compound was called inactive.

On to `CC(C)(C)c1ccc(-c2nc3nc(CNc4ccccc4Cl)cc(=O)n3[nH]2)cc1`, for which the compound was called active.

As to `CCn1c(=O)n(-c2ccc(C)c(C)c2)c2nc(-c3cccc(F)c3F)nc(C(N)=O)c21`, the result was inactive.

For the compound `COCc1nc2cccnc2n1C1CCN(S(=O)(=O)c2ccc(C)c(C)c2)CC1`, the result was inactive.

As to `Cc1nc(N2CCCCC2)ncc1C(=O)N1CCC2(CCN(C)C2)CC1`, the compound was called inactive.

Consider `CCOc1ccc(NC(=O)Nc2c(C)nc3nc(C4CC4)[nH]n3c2=O)cc1`, for which the compound was classed as inactive.

`CC(C)NC(=O)C1CCC(Cn2c(=O)c3sccc3n(CC(=O)NCc3ccco3)c2=O)CC1` (stereo not given): the call was inactive.

As for `CC(C)CN1CCOC(CCNC(=O)c2cncs2)C1` (stereo not given), the call was inactive.

On to `CCOc1ccc(C(=O)N2CCN(S(=O)(=O)c3cc4c5c(c3)CCN5C(=O)CC4)CC2)cc1`, for which the call was inactive.

For the compound `Cc1ccc(C2=CC(c3ccc(F)cc3)n3nc(NC(=O)c4cccs4)nc3N2)cc1` (stereo not given), the outcome was inactive.

On to `CCc1cc(-c2nccn2CCCc2nn[nH]n2)on1`, for which the call was inactive.

Take `CNS(=O)(=O)c1ccc(C2NCCc3[nH]cnc32)cc1` (stereo not given): the compound was classed as inactive.

For `O=C(CSc1nc(-c2ccco2)nc2cc(=O)[nH]n12)NCCCc1ccccc1`, the outcome was inactive.

Turning to `Cc1cc(C)n2nc(CN(C(=O)c3ccco3)c3ccc(Cl)cc3)nc2n1`, the outcome was inactive.

For `CCOC(=O)N1CCC(NCc2ccccc2-n2ccnc2C)CC1`, the result was inactive.

On to `O=C(O)c1cccnc1CN1CCN(Cc2ccc3c(c2)OCO3)CC1`, for which the outcome was inactive.

Consider `Cc1ccc(CSc2ncc(Cl)c(C(=O)Nc3ccc(S(N)(=O)=O)cc3)n2)cc1`, for which the outcome was inactive.

Consider `CCCc1cc(Sc2ccc(NC(=O)Nc3cccc(F)c3)cc2)n2ncnc2n1`, for which the outcome was inactive.

Consider `C=CCn1c(=O)c2cnc(-c3ccc(OC)cc3)nc2n(C)c1=O`, for which the call was inactive.

Regarding `CCc1cc(Sc2ccccc2NC(=O)c2ccc(Br)cc2)n2nc(C)nc2n1`, the compound was classed as inactive.

Turning to `CC(COc1ccccc1)NCc1nnc(-c2ccccc2)o1` (stereo not given), the outcome was active.

Consider `CCc1ccc(S(=O)(=O)N2CCN(Cc3nc4cccnc4n3-c3ccccc3)CC2)cc1`, for which the result was inactive.

As to `CCC(C)N(Cc1ccsc1)C(=O)c1cn2c(n1)CNCC2` (stereo not given), the compound was called inactive.

As for `Cc1ccc(C2=CC(c3ccc(F)cc3)n3nc(NC(=O)CC(C)C)nc3N2)cc1` (stereo not given), the compound was classed as inactive.

As to `COc1ccc(-c2cc3n(n2)CCC(=O)N3Cc2ccc(C(=O)NCCN3CCCC3)cc2)cc1`, the result was inactive.

For `COc1ccc(CNc2nc3nc(CNc4ccc(Br)cc4)cc(=O)n3[nH]2)cc1`, the compound was classed as inactive.

Regarding `CCC1=C(c2ccc(OC)cc2)S(=O)(=O)N(CC(=O)NCc2ccc(OC(C)C)cc2)C1=O`, the compound was called inactive.

Regarding `O=C(NCc1ccccc1)c1nc(N2CCOCC2)c2oc3ccccc3c2n1`, the compound was called inactive.

Regarding `O=C(Nc1nc2n(n1)C(c1ccc(F)cc1)C=C(c1ccc(Cl)cc1)N2)c1cccnc1` (stereo not given), the result was inactive.

As for `O=C(CN1CCN(Cc2ccccc2Cl)S1(=O)=O)Nc1ccccc1Cl`, the call was inactive.

For the compound `CCc1nc(C)c(C(=O)N2CCN(c3nsc4ccccc34)CC2)o1`, the outcome was inactive.

For `COc1ccccc1C(=O)Nc1cc(C)nn1-c1ncnc2c1cnn2-c1ccc(C)cc1C`, the result was inactive.

With `COc1nc2c(cc1CNC(=O)c1ccncc1F)C(=O)N(C1CCCC1)C2`, the compound was called inactive.

Take `CCc1c(C)nc2ncnn2c1Sc1ccc(NS(=O)(=O)c2cc(OC)ccc2OC)cc1`: the compound was classed as inactive.

For the compound `CCC(=O)Nc1ccccc1-c1nnc(SC(CC)C(=O)Nc2ccc(OC)cc2)[nH]c1=O` (stereo not given), the result was inactive.

`CC(=O)Nc1ccc(S(=O)(=O)N2CCN(Cc3nc4cccnc4n3-c3ccc(C)cc3)CC2)cc1`: the compound was classed as active.

`COc1cccc(Cn2c(CNS(=O)(=O)c3cccc(Cl)c3)nc3cccnc32)c1`: the call was inactive.

As to `Cc1ccc(C2=CC(c3c(F)cccc3Cl)n3nc(NC(=O)c4ccco4)nc3N2)cc1` (stereo not given), the compound was classed as inactive.

For `CCOc1ccc(CCNC(=O)CN2C(=O)C=C(CC(=O)OC)Nc3ccccc32)cc1OCC`, the compound was called inactive.

Take `CC(C(=O)NCCc1ccc(S(N)(=O)=O)cc1)N1C(=O)CC(C)(C)Sc2ccccc21` (stereo not given): the outcome was inactive.

For `CCc1ccc(CNC(=O)Cn2c(=O)c3cnc(-c4ccccc4)nc3n(C)c2=O)cc1`, the compound was classed as inactive.

For `Cc1nnc(SCC(=O)N2CCC(C(O)C(C)C)CC2)s1` (stereo not given), the call was inactive.

Regarding `COc1ccc(C(=O)N2CCc3[nH]nc(-c4ccc(F)c(F)c4)c3C2)c(O)c1`, the compound was called inactive.

`CN1CCN(Cc2ccc(-n3cccn3)cc2)CC1C(=O)O` (stereo not given): the compound was called inactive.

As for `Cc1cc2nc(COc3ccc(Cl)cc3NC(=O)COc3ccccc3C)cc(=O)n2o1`, the call was inactive.
